From PubChem BioAssay (NCI)
This is part of a sample that, as a whole, favours compounds with a hit. Of some 83,000 tested, about 20% had one in any assay.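 Cell lines were cultured in 96-well plates, exposed to a single compound concentration, and assessed for percent growth 48 hours later.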 The source made the active and inactive calls. How the source made its calls: active means growth percent below 10; inactive means the rest.

Tests used:
Assay in all cases: NCI-60 one-dose screen, 48 h (100 = growth as untreated, 0 = no growth, -100 = all killed)
Settings in all cases: 10 µM unless noted
SK-MEL-2 melanoma = test system: SK-MEL-2 melanoma
SN12C renal = test system: SN12C renal
UO-31 renal = test system: UO-31 renal
TK-10 renal = test system: TK-10 renal
ACHN renal = test system: ACHN renal
CAKI-1 renal = test system: CAKI-1 renal
A498 renal = test system: A498 renal
CCRF-CEM leukemia = test system: CCRF-CEM leukemia
MOLT-4 leukemia = test system: MOLT-4 leukemia

Measured: growth

O=C(c1ccccc1)C(Br)[N+](=O)[O-] (stereo not drawn)
inactive: SK-MEL-2 melanoma 97.5% | SN12C renal 103% | UO-31 renal 80.8% | TK-10 renal 106% | ACHN renal 86.8% | CAKI-1 renal 93% | A498 renal 101% | CCRF-CEM leukemia 24.8% | MOLT-4 leukemia 20.6%

CCC1C[N+]2=C(c3cc(OC)c(OC)cc3CC2)c2c1cc1n2CCc2cc(OC)c(OC)cc2-1 (stereo not drawn)
inactive: SN12C renal 32.7% | UO-31 renal 90.3% | TK-10 renal 82.9% | ACHN renal 96.9% | CAKI-1 renal 87% | A498 renal 75% | CCRF-CEM leukemia 52.1% | MOLT-4 leukemia 41.5%
active: SK-MEL-2 melanoma -1.15%

CCCCN(CCCC)CCCCCCCCCCO
inactive: SK-MEL-2 melanoma 86.9% | SN12C renal 107% | UO-31 renal 81.3% | TK-10 renal 93.6% | ACHN renal 97.1% | CAKI-1 renal 105% | A498 renal 123% | CCRF-CEM leukemia 98% | MOLT-4 leukemia 83%

O=[N+]([O-])c1ccc(N2CCN(Cc3ccccc3)CC2)c2c1no[n+]2[O-]
inactive: SK-MEL-2 melanoma 64.8% | SN12C renal 19.1% | CAKI-1 renal 15.3% | A498 renal 47.6%
active: UO-31 renal -78.1% | TK-10 renal -15.7% | ACHN renal -91.6% | CCRF-CEM leukemia -31.6% | MOLT-4 leukemia -29.8%

CC(=O)c1ccc2c(c1)CCc1ccccc1-2
inactive: SK-MEL-2 melanoma 110% | SN12C renal 109% | UO-31 renal 105% | TK-10 renal 99.9% | ACHN renal 108% | CAKI-1 renal 101% | A498 renal 63.1% | CCRF-CEM leukemia 109% | MOLT-4 leukemia 114%

CCCCCCN(CCCCCC)CCCNc1nccc2ccccc12
inactive: SK-MEL-2 melanoma 21.4% | SN12C renal 18.7% | UO-31 renal 15.2% | TK-10 renal 39.8% | ACHN renal 19.2% | CAKI-1 renal 21.4% | CCRF-CEM leukemia 12.4% | MOLT-4 leukemia 11.8%

O=C(c1ccccc1)N(CCCl)C(=O)N(CCCl)C(=O)c1ccccc1
inactive: SK-MEL-2 melanoma 93.5% | SN12C renal 94.1% | UO-31 renal 82.4% | TK-10 renal 103% | ACHN renal 94.1% | CAKI-1 renal 97.3% | A498 renal 96.6% | CCRF-CEM leukemia 100% | MOLT-4 leukemia 86.3%

O=C1C=CC(=O)N1c1cc(Cl)c(Cl)cc1Cl
inactive: SK-MEL-2 melanoma 87.2% | SN12C renal 104% | UO-31 renal 76.7% | TK-10 renal 106% | ACHN renal 96% | CAKI-1 renal 103% | A498 renal 105% | CCRF-CEM leukemia 37.5% | MOLT-4 leukemia 95.5%

CC(=O)Nc1ccc(C(=O)CCl)cc1
inactive: SK-MEL-2 melanoma 96.6% | SN12C renal 90.6% | UO-31 renal 54.2% | TK-10 renal 43.8% | CAKI-1 renal 38.6% | A498 renal 99.8% | MOLT-4 leukemia 73.6%
active: ACHN renal -58% | CCRF-CEM leukemia -49.9%

S=C1SCN(Cc2cccs2)CN1Cc1cccs1
inactive: SK-MEL-2 melanoma 99% | SN12C renal 98.7% | UO-31 renal 88.8% | TK-10 renal 90.7% | ACHN renal 105% | CAKI-1 renal 99.4% | A498 renal 95.7% | CCRF-CEM leukemia 70.9% | MOLT-4 leukemia 100%

CCCCC(CCc1ccc([N+](=O)[O-])cc1)(C(C)=O)C(=O)OCC (stereo not drawn)
inactive: SK-MEL-2 melanoma 99.6% | SN12C renal 103% | UO-31 renal 67.7% | TK-10 renal 97.3% | ACHN renal 114% | CAKI-1 renal 96.8% | A498 renal 50.6% | CCRF-CEM leukemia 94.5% | MOLT-4 leukemia 90.3%

CCN(CC)CCNC(Cc1ccccc1)c1ccc(OCc2ccccc2)cc1 (stereo not drawn)
inactive: SK-MEL-2 melanoma 97% | SN12C renal 73.2% | UO-31 renal 41% | TK-10 renal 64% | ACHN renal 61.4% | CAKI-1 renal 85.2% | A498 renal 49.8% | CCRF-CEM leukemia 51.4% | MOLT-4 leukemia 57.4%

CC12CCC(O)CC1=CCC1C2CCC2(C)C3=NN=CC3CC12 (stereo not drawn)
inactive: SK-MEL-2 melanoma 118% | SN12C renal 105% | UO-31 renal 105% | TK-10 renal 108% | ACHN renal 97.7% | CAKI-1 renal 127% | CCRF-CEM leukemia 91% | MOLT-4 leukemia 83.8%

COc1cc(OC)c(/C=C/c2c3ccccc3cc[n+]2C)c(OC)c1
inactive: SK-MEL-2 melanoma 20.4% | SN12C renal 14.2% | UO-31 renal 75.5% | TK-10 renal 42.1% | ACHN renal 71.5% | CAKI-1 renal 67.8% | A498 renal 36.6% | CCRF-CEM leukemia 18.2% | MOLT-4 leukemia 14.7%

CC(C)c1ccc(Nc2n[nH]c(=S)s2)cc1
inactive: SK-MEL-2 melanoma 111% | SN12C renal 98.2% | UO-31 renal 83.7% | TK-10 renal 93.1% | ACHN renal 106% | CAKI-1 renal 114% | A498 renal 94.6% | MOLT-4 leukemia 97.6%

NNc1ccc(Cl)cc1Cl
inactive: SK-MEL-2 melanoma 92.4% | SN12C renal 78.3% | UO-31 renal 29.2% | TK-10 renal 94.3% | ACHN renal 54.7% | CAKI-1 renal 58.8% | CCRF-CEM leukemia 27.7% | MOLT-4 leukemia 52.7%

O=C(O)c1cc2c(s1)C(=O)c1sccc1C2=O
active: SN12C renal -46.9% | UO-31 renal -43.1%
inactive: SK-MEL-2 melanoma 15.5% | TK-10 renal 115% | ACHN renal 80.1% | CAKI-1 renal 107% | A498 renal 103% | CCRF-CEM leukemia 42.5% | MOLT-4 leukemia 72.3%

Cc1ccc(/C=C2\CNC/C(=C\c3ccc(C)cc3)C2=O)cc1
active: SN12C renal -61.3% | UO-31 renal -81.2% | ACHN renal -82.5% | CAKI-1 renal -44.1% | CCRF-CEM leukemia -3.56% | MOLT-4 leukemia -11.4%
inactive: SK-MEL-2 melanoma 61% | TK-10 renal 16.9%

O=C/C=C/c1ccc([N+](=O)[O-])cc1
inactive: SK-MEL-2 melanoma 103% | SN12C renal 102% | UO-31 renal 84.2% | TK-10 renal 99.9% | ACHN renal 112% | CAKI-1 renal 100% | A498 renal 78.6% | MOLT-4 leukemia 82.1%

Cc1cc(N/N=C/c2ccccn2)nc2ccccc12
active: UO-31 renal -8.77% | ACHN renal 0.182% | CAKI-1 renal -8.9% | CCRF-CEM leukemia 2.52% | MOLT-4 leukemia 5.97%
inactive: SK-MEL-2 melanoma 50.2% | SN12C renal 17.4% | TK-10 renal 34.1% | A498 renal 27.7%

NC(=S)N/N=C\c1nccc2c(C(F)(F)F)cccc12
inactive: SN12C renal 17.2% | TK-10 renal 17%
active: SK-MEL-2 melanoma -7.77% | UO-31 renal -35.2% | ACHN renal 6.72% | CAKI-1 renal -2.51% | CCRF-CEM leukemia -9.85% | MOLT-4 leukemia -40.2%

COc1cc(-c2ccc(-[n+]3nc(-c4ccc([N+](=O)[O-])cc4)nn3-c3ccc([N+](=O)[O-])cc3)c(OC)c2)ccc1-[n+]1nc(-c2ccc([N+](=O)[O-])cc2)nn1-c1ccc([N+](=O)[O-])cc1
active: SK-MEL-2 melanoma 1.62% | SN12C renal 2.95% | UO-31 renal 6.95% | TK-10 renal -9.35% | ACHN renal 9.61% | CAKI-1 renal -9.54% | A498 renal -22.2%
inactive: CCRF-CEM leukemia 12.7% | MOLT-4 leukemia 17.9%

O=C(CCl)N1c2ccccc2Sc2c1ccc1ccccc21
active: CCRF-CEM leukemia 6.54%
inactive: SK-MEL-2 melanoma 82.7% | SN12C renal 73.8% | UO-31 renal 70.4% | TK-10 renal 119% | ACHN renal 78.7% | CAKI-1 renal 80.7% | A498 renal 110% | MOLT-4 leukemia 12%

CN(C)c1ccc2cc3c(cc2c1)Oc1ccccc1N3.[Cl][Zn][Cl]
inactive: SK-MEL-2 melanoma 89.5% | SN12C renal 89.3% | TK-10 renal 77.4% | ACHN renal 70.9% | CAKI-1 renal 54.2% | A498 renal 115% | CCRF-CEM leukemia 31.4% | MOLT-4 leukemia 24.7%
active: UO-31 renal 5.78%

O=C(/C(Cl)=N/O)c1ccc(-c2ccccc2)cc1
inactive: SK-MEL-2 melanoma 110% | SN12C renal 103% | UO-31 renal 57.9% | TK-10 renal 106% | ACHN renal 86.8% | CAKI-1 renal 91.1% | A498 renal 123% | MOLT-4 leukemia 83.3%
active: CCRF-CEM leukemia 8.56%

CCCOS(=O)(=O)c1ccccc1
inactive: SK-MEL-2 melanoma 114% | SN12C renal 103% | UO-31 renal 83.3% | TK-10 renal 102% | ACHN renal 102% | CAKI-1 renal 91.8% | A498 renal 100% | MOLT-4 leukemia 107%
active: CCRF-CEM leukemia 6.52%

Cn1ccc(=Nc2ccc(NC(=O)c3ccc(N=c4ccn(C)c5ccc([N+](=O)[O-])cc45)cc3)cc2)cc1
inactive: SK-MEL-2 melanoma 91.1% | SN12C renal 45.3% | UO-31 renal 82.6% | TK-10 renal 122% | ACHN renal 99.2% | CAKI-1 renal 113% | CCRF-CEM leukemia 89.2% | MOLT-4 leukemia 126%

CCC[CH2][Sn]1([CH2]CCC)[O]C2C(CO)OC(n3ccc(N)nc3=O)C2[O]1 (stereo not drawn)
active: SK-MEL-2 melanoma -91.9% | SN12C renal -52.6% | UO-31 renal -78.2% | TK-10 renal -98.2% | ACHN renal -83.9% | CAKI-1 renal -82.7% | A498 renal -94.5% | MOLT-4 leukemia -26.6%

COC(=O)[C@]1(C)CCC[C@]2(C)c3ccc(C(C)C)cc3C(=O)[C@@H](Br)[C@@H]12
inactive: SK-MEL-2 melanoma 103% | SN12C renal 96.1% | UO-31 renal 69.5% | TK-10 renal 102% | ACHN renal 92.6% | CAKI-1 renal 89% | A498 renal 109% | CCRF-CEM leukemia 70.9% | MOLT-4 leukemia 60.1%

O=C1Nc2ccc(Br)cc2C1=O
inactive: SK-MEL-2 melanoma 117% | SN12C renal 97% | UO-31 renal 78.9% | TK-10 renal 131% | ACHN renal 101% | CAKI-1 renal 100% | A498 renal 107% | MOLT-4 leukemia 95.9%

OC(c1cc2ccc(C(F)(F)F)cc2c2cc(C(F)(F)F)ccc12)C1CCCCN1 (stereo not drawn)
active: SK-MEL-2 melanoma -83.1% | SN12C renal -90.8% | UO-31 renal -95.8% | TK-10 renal -89.5% | ACHN renal -94.1% | CAKI-1 renal -93.8% | A498 renal -65.6% | CCRF-CEM leukemia -68% | MOLT-4 leukemia -73.4%

CCCCCCCCCCCC[n+]1ccc(CCCCCCCCC)cc1
active: SK-MEL-2 melanoma -48.1% | SN12C renal -70.9% | UO-31 renal -19.4% | TK-10 renal -31.4% | ACHN renal -80.7% | A498 renal -25.4% | CCRF-CEM leukemia -34.9% | MOLT-4 leukemia -44.7%
inactive: CAKI-1 renal 23.4%
